Read-out in test [1]: C-C motif chemokine 2 (Homo sapiens) (UniProt P13500)
Put plainly: BSK_KF3CT_MCP1: BioMAP Diversity Plus: KF3CT Assay for Monocyte Chemoattractant Protein 1 (MCP1/CCL2) Biomarker Activity (AID 2283073). The following applies: primary human keratinocytes with fibroblasts; actives raise or lower the signal. Summed up:
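Human keratinocyte–foreskin fibroblast co-culture; MCP-1 measured by ELISA 24 h after dosing. Bidirectional fit vs DMSO; cytotoxicity tracked by SRB total protein in parallel cultures.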

Read-out in test [2]: Matrix Metallopeptidase 9 (MMP9), MMP9 (gene 4318)
The experiment in a line: BSK_KF3CT_MMP9: BioMAP Diversity Plus: KF3CT Assay for Matrix Metallopeptidase 9 (MMP9) Biomarker Activity (AID 2283074).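 As to AC50: MMP9 protein level quantified by ELISA in the co-culture.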 As to conditions: primary human keratinocytes with fibroblasts; actives raise or lower the signal. An outline of the steps: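 Human keratinocyte/foreskin fibroblast co-culture; compound added; 24 h; MMP-9 by ELISA; bidirectional fit vs DMSO baseline.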

Read-out in test [3]: urokinase plasminogen activator (uPA), PLAU (gene 5328)
Put plainly: BSK_KF3CT_uPA: BioMAP Diversity Plus: KF3CT Assay for urokinase plasminogen activator (uPA) Biomarker Activity (AID 2283075). As to conditions: primary human keratinocytes with fibroblasts; actives raise or lower the signal. Summed up:
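ELISA readout of uPA, analyzed for signal gain or loss relative to DMSO, from a human primary keratinocyte–foreskin fibroblast co-culture measured 24 h after chemical treatment.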

Read-out in test [4]: CD40, CD40 (gene 958)
The experiment in a line: BSK_LPS_CD40: BioMAP Diversity Plus: LPS Assay for CD40 Biomarker Activity (AID 2283076). As to conditions: primary human HUVEC with PBMC; actives raise or lower the signal. Summed up:
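HUVEC plus PBMC co-culture stimulated with LPS; CD40 quantified by ELISA 24 h after compound dosing. Fitting was bidirectional relative to DMSO. SRB staining of parallel cultures flagged overt cytotoxicity.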

Read-out in test [5]: E-selectin (Homo sapiens) (UniProt P16581)
Put plainly: BSK_LPS_Eselectin: BioMAP Diversity Plus: LPS Assay for Eselectin Biomarker Activity (AID 2283077). As to conditions: primary human HUVEC with PBMC; actives raise or lower the signal. An outline of the steps:
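Human umbilical vein endothelial cells co-cultured with PBMC under LPS stimulation; cell-surface E-selectin measured by ELISA 24 h after dosing. Change in either direction versus DMSO, with SRB total-protein staining in parallel cultures for cytotoxicity.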

Read-out in test [6]: Interleukin-8 (IL8), CXCL8 (gene 3576)
The experiment in a line: BSK_LPS_IL8: BioMAP Diversity Plus: LPS Assay for Interleukin-8 (IL8) Biomarker Activity (AID 2283078). As to conditions: primary human HUVEC with PBMC; actives raise or lower the signal. Summed up: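 Human umbilical vein endothelial cells co-cultured with PBMC, LPS-stimulated, exposed to compound for 24 h. IL-8 quantified by ELISA; fitted in both directions against DMSO, with SRB total-protein staining of parallel cultures for cytotoxicity.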

A short description of test [7]: BSK_LPS_SRB: Viability Assessment in the BioMAP Diversity Plus: LPS Assay (AID 2283079).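 Also: total protein by sulforhodamine B absorbance as a cytotoxicity measure; measured one day after compound addition; fitted in both directions against DMSO so loss or gain of signal counts.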 As to conditions: primary human HUVEC with PBMC. Summed up:
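Co-culture of human umbilical vein endothelial cells and PBMC, read 24 h after dosing. Total protein by 0.1% SRB staining after 10% TCA fixation, absorbance at 560 nm; bidirectional fit against DMSO.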

Read-out in test [8]: Interleukin-1 alpha (IL1a), IL1A (gene 3552)
Put plainly: BSK_LPS_IL1a: BioMAP Diversity Plus: LPS Assay for Interleukin-1 alpha (IL1a) Biomarker Activity (AID 2283080). As to conditions: primary human HUVEC with PBMC; actives raise or lower the signal. An outline of the steps:
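Human umbilical vein endothelial cells co-cultured with PBMC and stimulated with LPS; IL-1a measured by ELISA 24 h after dosing. Bidirectional fitting against DMSO; cytotoxicity checked by SRB staining in parallel cultures.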

Read-out in test [9]: Monocyte Chemoattractant Protein-1 (MCP1), CCL2 (gene 6347)
Put plainly: BSK_LPS_MCP1: BioMAP Diversity Plus: LPS Assay for Monocyte Chemoattractant Protein-1 (MCP1) Biomarker Activity (AID 2283081).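 As to AC50: secreted MCP-1 protein quantified by ELISA in culture supernatant.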 As to conditions: primary human HUVEC with PBMC; actives raise or lower the signal. An outline of the steps: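 Human umbilical vein endothelial cells co-cultured with PBMC, LPS-stimulated; secreted MCP-1 measured by ELISA 24 h after compound addition. Bidirectional curve fitting against DMSO baseline; SRB total-protein staining in parallel cultures for cytotoxicity.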

Test [10] in a line: BSK_LPS_PGE2: BioMAP Diversity Plus: LPS Assay for Prostaglandin E2 (PGE2) Biomarker Activity (AID 2283082).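 As to AC50: secreted prostaglandin E2 measured by ELISA in LPS-stimulated co-culture.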 The following applies: primary human HUVEC with PBMC; actives raise or lower the signal. Summed up:
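Endpoint derived from bidirectional curve fitting versus DMSO of ELISA-measured PGE2 in LPS-stimulated human primary vascular co-culture (HUVEC with PBMC) harvested at 24 h.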

Read-out in test [11]: Macrophage colony-stimulating factor (MCSF), CSF1 (gene 1435)
The experiment in a line: BSK_LPS_MCSF: BioMAP Diversity Plus: LPS Assay for Macrophage colony-stimulating factor (MCSF) Biomarker Activity (AID 2283083). The following applies: primary human HUVEC with PBMC; actives raise or lower the signal. An outline of the steps:
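HUVEC–PBMC co-culture, M-CSF measured by ELISA 24 h after chemical dosing. Fitted in both directions relative to DMSO as negative control; overt cytotoxicity assessed by SRB total-protein staining in parallel cultures.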

Read-out in test [12]: Tissue Factor, F3 (gene 2152)
The experiment in a line: BSK_LPS_TissueFactor: BioMAP Diversity Plus: LPS Assay for Tissue Factor Biomarker Activity (AID 2283084). As to conditions: primary human HUVEC with PBMC; actives raise or lower the signal. An outline of the steps: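 Human umbilical vein endothelial cells co-cultured with PBMC were dosed with compound. Cell-surface CD142 was measured by ELISA 24 h later. Activity was fitted bidirectionally against DMSO, with SRB total-protein staining in parallel cultures for cytotoxicity.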

Read-out in test [13]: Tumor necrosis factor (Homo sapiens) (UniProt P01375)
The experiment in a line: BSK_LPS_TNFa: BioMAP Diversity Plus: LPS Assay for Tumour Necrosis Factor alpha (TNFa) Biomarker Activity (AID 2283085). The following applies: primary human HUVEC with PBMC; actives raise or lower the signal. An outline of the steps:
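Primary human vascular co-culture of HUVEC and PBMC; TNFa ELISA 24 h after treatment, analysed as increase or decrease relative to DMSO control.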

Read-out in test [14]: Vascular cell adhesion molecule 1 (VCAM1), VCAM1 (gene 7412)
The experiment in a line: BSK_LPS_VCAM1: BioMAP Diversity Plus: LPS Assay for Vascular cell adhesion molecule 1 (VCAM1) Biomarker Activity (AID 2283086). As to conditions: primary human HUVEC with PBMC; actives raise or lower the signal. An outline of the steps: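 Primary human vascular co-culture (umbilical vein endothelium plus PBMC) stimulated with LPS received chemical; 24 h later VCAM-1 was read by ELISA. Overt cytotoxicity was assessed by sulforhodamine B staining of parallel cultures at the same time point.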

Read-out in the next test: CD38, CD38 (gene 952)
Put plainly: BSK_SAg_CD38: BioMAP Diversity Plus: SAg Assay for CD38 Biomarker Activity (AID 2283087). The following applies: primary human HUVEC with PBMC; actives raise or lower the signal. An outline of the steps: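 Fluorescence ELISA of cell-surface CD38 served as the read-out, with either increase or decrease fitted against DMSO controls. Cells were a human umbilical vein endothelium plus PBMC co-culture under SEB/TSST-1 stimulation, measured 24 h after dosing.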

Read-out in test [15]: CD40, CD40 (gene 958)
Put plainly: BSK_SAg_CD40: BioMAP Diversity Plus: SAg Assay for CD40 Biomarker Activity (AID 2283088). The following applies: primary human HUVEC with PBMC; actives raise or lower the signal. An outline of the steps:
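HUVEC plus PBMC co-culture, superantigen-activated, with CD40 read by ELISA 24 h after dosing. Curves fitted in both directions against DMSO. Overt cytotoxicity checked by parallel SRB total-protein staining.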

Read-out in a further test: CD69, CD69 (gene 969)
The experiment in a line: BSK_SAg_CD69: BioMAP Diversity Plus: SAg Assay for CD69 Biomarker Activity (AID 2283089).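 As to AC50: cell surface CD69 protein quantified by ELISA with fluorescence detection.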 As to conditions: primary human HUVEC with PBMC; actives raise or lower the signal. Summed up: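 Endothelial/PBMC co-culture; chemical added; 24 h incubation; CD69 ELISA with fluorescence detection; bidirectional fit vs DMSO.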

Read-out in test [16]: Monocyte Chemoattractant Protein-1 (MCP1), CCL2 (gene 6347)
Put plainly: BSK_SAg_MCP1: BioMAP Diversity Plus: SAg Assay for Monocyte Chemoattractant Protein-1 (MCP1) Biomarker Activity (AID 2283090). As to conditions: primary human HUVEC with PBMC; actives raise or lower the signal. Summed up:
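MCP-1 levels in the endothelial–PBMC SAg co-culture were quantified by ELISA at 24 h post-dosing; both increases and decreases versus DMSO scored. Cytotoxicity monitored by SRB total protein in parallel cultures.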

Read-out in test [17]: Monokine induced gamma interferon (MIG), CXCL9 (gene 4283)
Put plainly: BSK_SAg_MIG: BioMAP Diversity Plus: SAg Assay for Monokine induced gamma interferon (MIG) Biomarker Activity (AID 2283092). As to conditions: primary human HUVEC with PBMC; actives raise or lower the signal. Summed up: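 Measures CXCL9 protein by ELISA in a human vascular primary-cell co-culture (umbilical vein endothelium with PBMC) 24 h after chemical addition. Activity is scored up or down from the DMSO control.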

Calls of active or inactive are those of the source. The calls were made as follows: active = hit-call score of the fitted dose curve at least 0.9, where 1 is the maximum; inactive = score below 0.9.

By AC50 is commonly meant the concentration at which the activity in the assay is half-maximal.

Sequence of Tumor necrosis factor (Homo sapiens) (P01375 whole entry, looked up): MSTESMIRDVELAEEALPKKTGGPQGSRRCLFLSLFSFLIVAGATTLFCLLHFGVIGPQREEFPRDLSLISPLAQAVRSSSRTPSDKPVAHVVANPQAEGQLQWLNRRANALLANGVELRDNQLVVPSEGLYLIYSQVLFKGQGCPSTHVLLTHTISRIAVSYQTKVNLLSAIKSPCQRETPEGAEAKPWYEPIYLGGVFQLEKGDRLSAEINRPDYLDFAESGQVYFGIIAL
Sequence of E-selectin (Homo sapiens) (P16581 whole entry, looked up): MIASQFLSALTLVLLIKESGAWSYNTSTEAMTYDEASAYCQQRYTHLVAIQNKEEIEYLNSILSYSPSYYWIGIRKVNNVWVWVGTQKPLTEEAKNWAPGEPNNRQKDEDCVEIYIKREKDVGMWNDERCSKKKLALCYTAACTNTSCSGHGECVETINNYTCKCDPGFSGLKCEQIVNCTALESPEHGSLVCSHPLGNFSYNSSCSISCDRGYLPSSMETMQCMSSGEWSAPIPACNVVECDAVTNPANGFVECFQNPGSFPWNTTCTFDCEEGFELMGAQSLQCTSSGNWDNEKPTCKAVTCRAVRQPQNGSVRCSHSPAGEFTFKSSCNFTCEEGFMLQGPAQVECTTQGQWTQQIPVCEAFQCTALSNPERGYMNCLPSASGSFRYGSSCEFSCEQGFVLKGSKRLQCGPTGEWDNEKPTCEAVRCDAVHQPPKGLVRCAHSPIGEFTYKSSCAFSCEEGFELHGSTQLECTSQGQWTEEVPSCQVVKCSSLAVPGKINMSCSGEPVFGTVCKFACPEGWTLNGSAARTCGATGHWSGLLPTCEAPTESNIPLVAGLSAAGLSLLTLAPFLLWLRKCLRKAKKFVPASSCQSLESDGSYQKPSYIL

For the compound `Oc1ccc(-c2ccccc2)cc1`, the AC50 in test [1] was 0.016 µM (active). In addition, the outcome in test [2] was “inactive”; in test [3], “inactive”; with CD40, CD40 (gene 958) [4], “inactive”; in test [5], “inactive”; in [6], “inactive”; in test [7], “inactive”. The outcome in test [8], in [9], in test [10], in test [11], in [12] and in test [13] was inactive. The outcome in [14] is “inactive”; with CD38, CD38 (gene 952), “inactive”; with CD40, CD40 (gene 958) [15] it was “inactive”; with CD69, CD69 (gene 969), “inactive”; in test [16], “inactive”; in test [17], “inactive”.
In the case of `C[C@]12CCC(=O)C[C@@H]1CC[C@@H]1[C@@H]2CC[C@]2(C)[C@@H](O)CC[C@@H]12`, the outcome is “inactive” in [1]; “inactive” in test [2]; “inactive” in test [3]; “inactive” with CD40, CD40 (gene 958) [4]; “inactive” in test [6]; “inactive” in test [8]. The outcome in test [10] was “inactive”; in [12], “inactive”; in test [13], “inactive”; with CD38, CD38 (gene 952) it was “inactive”; with CD40, CD40 (gene 958) [15], “inactive”; with CD69, CD69 (gene 969) it was “inactive”. For the same compound, in test [17], the result was inactive. Further, the AC50 in test [5] was 28.1 µM (active); in test [7], 19.8 µM (active); in test [9] it was 26 µM (active); in test [11], 19 µM (active); in test [14] it was 29 µM (active); in test [16] it was 28.2 µM (active).
For the compound `O=C(Nc1ccc2[nH]ccc2c1)c1cc2cc(F)ccc2n1Cc1cccc(F)c1`, the AC50 is 6.52 µM (active) in test [1]; 4.6 µM (active) in test [2]; 8.64 µM (active) in [3]; 8.35 µM (active) in the test with CD40, CD40 (gene 958) [4]; 12.4 µM (active) in test [5]; 10.4 µM (active) in test [6]. In addition, the AC50 in test [7] is 13.2 µM (active); in [8] it was 7.97 µM (active); in test [9] it was 10.4 µM (active); in test [10] it was 20 µM (active); in [11], 14 µM (active); in test [12], 8.59 µM (active). For the same compound, the AC50 in test [13] is 26.5 µM (active); in [14], 11.9 µM (active); with CD38, CD38 (gene 952), 10.3 µM (active); with CD40, CD40 (gene 958) [15], 8.2 µM (active); in the test with CD69, CD69 (gene 969) it was 10.6 µM (active); in [16] it was 9.29 µM (active). Also, the AC50 in test [17] was 12.7 µM (active).

Source of the values: PubChem BioAssay (EPA / NIEHS).
